# Measured values taken from PubChem BioAssay AID2057 (The Scripps Research Institute Molecular Screening Center, 2009).
# Values joined by “and” are separate entries in the source; they are usually repeats but may differ in a detail not shown here. Equal values may be shown once. The campaign covered roughly 320,000 compounds. About 2,100 (0.66%) were called active.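 The calls were made as follows: active = inhibition above the mean inhibition of all tested compounds plus 3 SD, set per campaign (cut at about 40% in these data); inactive = the rest.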 The list comes from a sample in which actives are over-represented; it also holds similar structures and randomly drawn compounds. Where a structure was tested more than once in an assay, its records may differ in their call.
# Target: Induced myeloid leukemia cell differentiation protein Mcl-1 (Homo sapiens) (UniProt Q07820)
# Sequence (Q07820 whole entry, looked up): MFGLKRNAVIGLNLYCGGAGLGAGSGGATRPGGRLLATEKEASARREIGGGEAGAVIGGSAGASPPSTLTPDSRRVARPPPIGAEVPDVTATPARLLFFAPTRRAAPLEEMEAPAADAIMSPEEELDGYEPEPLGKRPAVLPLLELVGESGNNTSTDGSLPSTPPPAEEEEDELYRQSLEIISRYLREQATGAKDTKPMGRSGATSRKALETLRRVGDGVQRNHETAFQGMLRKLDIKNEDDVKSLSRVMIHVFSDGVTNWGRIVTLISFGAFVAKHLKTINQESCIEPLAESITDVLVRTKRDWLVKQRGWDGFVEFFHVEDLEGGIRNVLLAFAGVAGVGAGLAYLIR
# Assay: inhibitors of MCL1 binding to BIM-BH3, primary screen, biochemical, fluorescence polarization (AID 2057);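 also: 0% = DMSO wells and 100% = unlabeled Bim-BH3 peptide control; higher means more loss of mP so more displacement of Bim peptide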
# Settings: GST-MCL1 / FITC-Bim-BH3 fluorescence polarization; at 10.9 µM; stronger effect = higher value
row,SMILES,inhibition
1,O=C(CCCn1c(SCC(=O)c2ccccc2)nc2ccccc2c1=O)NCC1CCCO1 (stereo not given),0.98% (inactive)
2,O=C(NN1C(=O)C2C(C1=O)C1C=CC2C12CC2)c1ccccc1Cl (stereo not given),1.2% (inactive)
3,COc1ccc(C(=O)NCCNc2ccc([N+](=O)[O-])cn2)cc1,-2.53% (inactive)
4,COc1ccc2nc(SCc3ccccc3)nc(C)c2c1,1.99% (inactive)
5,C1=C(N2CCOCC2)/C(=C/c2nc3ccccc3[nH]2)CC1,105% (active)
6,COC(=O)c1sc(=S)n(-c2ccc(Cl)cc2)c1C,1.56% (inactive)
7,COc1ccccc1-c1oc2ccccc2c1C#CCCCCO,-3.18% (inactive)
8,COc1ccc(NC(=O)c2cc(-c3ccc(C)o3)nc3ccccc23)cc1,22.5% (inactive)
9,Cc1ccc(-c2nc(SCC(=O)Nc3ccccc3OC(F)F)c3c(C)c(C(=O)O)sc3n2)cc1,54.1% (active)
10,COC(=O)c1ccccc1NC(=O)CSc1nc2c(c(=O)[nH]1)CCC2,0.89% (inactive)
11,CCc1nnc(SCc2cccc(F)c2)nc1CC,0.71% (inactive)
12,COc1ccccc1NC(=O)C[n+]1ccccc1,-1.7% (inactive)
13,COc1cccc(COc2ccc(N(C)S(=O)(=O)c3ccccc3)cc2)c1,-7.28% (inactive)
14,CCNC(=S)N(CCN(CC)CC)Cc1cc2cc3c(cc2[nH]c1=O)OCCO3,13.5% (inactive)
15,CCCN1CC=C2C(C#N)=C(N)C(C#N)(C#N)C(c3cc(OC)ccc3OC)C2C1 (stereo not given),68.3% (active)
16,OCC1(Cc2ccccc2C(F)(F)F)CCN(Cc2ccncc2)CC1,4.27% (inactive)
17,O=C(CCS(=O)(=O)c1ccccc1)NC1CCCC1,-0.76% (inactive)
18,CCCN1C2=C(C(=O)CCC2)C(c2ccc(O)c(Br)c2)C2=C1CCCC2=O,43.5% (active)
19,CCOP1(=O)C=C(C(C)(C)C)OC1c1ccc(F)cc1 (stereo not given),-0.66% (inactive)
20,O=C(O)c1ccccc1N=N/C(=N/Nc1cc(S(=O)(=O)O)ccc1O)c1ccccc1,62% (active)
21,Cc1cc(C)c2c(-n3cccc3)c(C(=O)NNS(=O)(=O)c3ccc(F)cc3)sc2n1,13.1% (inactive)
22,Nc1cccc2c1C(=O)N(Cc1nnc(-c3ccccc3Br)o1)C2=O,54.3% (active)
23,C=CCN1C=C2C(=O)C(C)(OC(=O)CCc3ccccc3)C(=O)C=C2C=C1c1ccc(C#N)cc1 (stereo not given),23.9% (inactive)
24,O=C1c2ccccc2C(=O)N1c1cccc2ccccc12,2.1% (inactive)

row,SMILES,inhibition
1,CSc1ccccc1C(=O)OCC(=O)N1CCN(C(C)=O)CC1,1.83% (inactive)
2,Cc1ccc(S(=O)(=O)Nc2nc3ccccc3nc2N2CCc3ccccc3C2)cc1,12.7% (inactive)
3,COc1ccccc1N1CCN(C(=O)c2cc(=O)c3cc(C)cc(C)c3o2)CC1,0.82% (inactive)
4,CCC(C)(C)NC(=O)c1cc([N+](=O)[O-])ccc1N1CCCCC1,-1.47% (inactive)
5,CCCCC(NC(=O)c1cccc(Br)c1)C(=O)O (stereo not given),-0.19% (inactive)
6,Cc1cc(C)n2nc(C(=O)N(C)C(c3ccccc3)c3ccccc3)nc2n1,-7.96% (inactive)
7,c1ccc2c(c1)CSc1sccc1C2=C1CCNCC1,8.84% (inactive)
8,O=C(NCCc1ccccc1)C1CC1,3.41% (inactive)
9,CCN(CC(=O)NCC(=O)Nc1cccc(C)c1C)Cc1ccccc1,-6.88% (inactive)
10,C=C1c2c(Cl)ccc(O)c2C(O)=C2C(=O)[C@]3(O)C(O)=C(C(N)=O)C(=O)[C@@H](N(C)C)[C@@H]3[C@@H](O)C12 (stereo not given in full),87.2% (active)
11,O=C(Nn1c(-c2ccc(Cl)cc2)nc2ccccc2c1=O)c1cccnc1Cl,5.2% (inactive)
12,COc1ccc(Nc2nc(-c3cccnc3)nc3ccccc23)cn1,128% (active)
13,CCCOc1ccc(C2c3c(oc4cc(C)c(C)cc4c3=O)C(=O)N2CCCN2CCOCC2)cc1 (stereo not given),14.2% (inactive)
14,O=C(COC(=O)c1ncc(Cl)c(Cl)c1Cl)NC1CCS(=O)(=O)C1 (stereo not given),-1.74% (inactive)
15,O=C1c2ccccc2-c2ncnc3c(N4CCOCC4)cc(N4CCOCC4)c1c23,48.8% (active)
16,CC1CCc2sc(C(=O)NCC(c3ccco3)N3CCCCC3)cc2C1 (stereo not given),-3.03% (inactive)
17,CCOC(=O)c1ccc[n+](CC(=O)Nc2ccccc2OC(F)F)c1,-5.72% (inactive)
18,CC(=O)Nc1ccc(S(=O)(=O)NC2Cc3ccccc3C2)cc1,1.26% (inactive)
19,C=CCNC(=O)CSc1nc2scc(-c3ccco3)c2c(=O)n1CC=C,-5.54% (inactive)
20,Cc1cc(-c2csc(N)n2)c(C)n1Cc1ccccc1,6.96% (inactive)
21,Cc1c(C)c2ccc(OCC(=O)N3CCC(C(=O)O)CC3)c(C)c2oc1=O,-1.79% (inactive)
22,CCN(C(=O)CSc1ncnc2sccc12)c1c(N)n(Cc2ccccc2)c(=O)[nH]c1=O,0.53% (inactive)
23,O=C(CN1CCN(c2ccccc2O)CC1)NC(=O)NCc1ccccc1,5.09% (inactive)
24,O=[N+]([O-])c1ccc(F)cc1Oc1nc(-c2cccnc2)nc2ccccc12,-2.6% (inactive)

row,SMILES,inhibition
1,Cc1cc2ccccc2n1CCNC(=O)COc1ccc2ccccc2c1,2.6% (inactive)
2,CC12CCC(C(=O)N(c3cccc(Cl)c3)C1=O)C2(C)C (stereo not given),4.99% (inactive)
3,CS(=O)(=O)Nc1ccccc1N=C(c1ccccc1)c1ccccc1,-1.05% (inactive)
4,CCCCn1c(N)c(N(CC(C)C)C(=O)c2ccc(-n3c(C)ccc3C)cc2)c(=O)[nH]c1=O,-0.69% (inactive)
5,COc1ccccc1N1CC(C(=O)NCCN2C(=O)S/C(=C\c3cccnc3)C2=O)CC1=O (stereo not given),14.4% (inactive)
6,Cc1cc(N2C(=O)C(O)=C(C(=O)c3ccc(C)o3)C2c2ccc(OCc3ccccc3)cc2)no1 (stereo not given),10.4% (inactive)
7,Cc1ccc(C(=O)NC(=S)NCCN2CCOCC2)cc1,6.07% (inactive)
8,O=C(N/N=C\c1cc(Br)c(Br)o1)C1COc2ccccc2O1 (stereo not given),10.5% (inactive)
9,CCN(CC(=O)NC1CCS(=O)(=O)C1)S(=O)(=O)c1ccccc1 (stereo not given),-7.02% (inactive)
10,CCN(CC(=O)NCc1cccs1)c1nnnn1-c1ccccc1,3.16% (inactive)
11,O=c1[nH]c(=S)[nH]c2[nH]c(=S)[nH]c12,92.7% (active)
12,COc1ccc(Cl)cc1NC(=O)CCS(=O)(=O)c1cc2c(cc1C)NC(=O)CO2,8.54% (inactive)
13,COCc1cc(=O)n2[nH]c(C)c(-c3ccccc3)c2n1,10.3% (inactive)
14,COC(=O)[C@H]1[C@H]2C[C@H]3c4[nH]c5ccccc5c4CCN3C[C@@H]2CC[C@@H]1O,2.37% (inactive) and 78.5% (active)
15,Cc1cc(C)c(CN2CCN(C(=O)Cn3ccc(NC(=O)OCc4ccccc4)nc3=O)CC2)c(C)c1,2.72% (inactive)
16,CC(=O)Nc1cccc(C(=O)OCC(=O)c2ccc3c(c2)OCO3)c1,0.4% (inactive)
17,CC1=C(C(=O)OC(C)(C)C)C(c2ccc(Br)cc2)NC(=O)N1CCCC(=O)O (stereo not given),2.27% (inactive)
18,CC(=O)Nc1ccc(Nc2cc(C)nc(Nc3ccc(NC(C)=O)cc3)n2)cc1,-11.2% (inactive)
19,Cc1ccc2nnn(Cc3cccc(C(C)(C)C)c3O)c2c1,-0.36% (inactive)
20,COc1ccc(CC(=O)Nc2c3c(nn2-c2cccc(Cl)c2)CS(=O)C3)cc1 (stereo not given),-2.25% (inactive)
21,CCOC(=O)c1cc2n(c1N)-c1ccccc1C2=O,153% (active)
22,COC(=O)C(C)Sc1ccc2nnc(-c3cccc(F)c3)n2n1 (stereo not given),-5.54% (inactive)
23,Cc1c(CN2CCCCC2)c(O)n(CCO)c(=O)c1C#N,18.2% (inactive)
24,Cc1ccc(S(=O)(=O)N[C@@H](Cc2ccccc2)C(=O)N2CCC(C(=O)N[C@H](C(=O)O)C(C)O)CC2)cc1 (stereo not given in full),-6.49% (inactive)

row,SMILES,inhibition
1,CC1(NC(=O)CCS(=O)(=O)c2ccc(Cl)cc2)CCS(=O)(=O)C1 (stereo not given),-1.26% (inactive)
2,O=C(C/C(=N\NC(=O)c1ccccc1Br)C(F)(F)F)c1cccs1,12.5% (inactive)
3,CCC1CCCCN1C(=S)Nc1ccc(SC(F)F)cc1 (stereo not given),7.19% (inactive)
4,O=C(O)c1ccc2c3c(cccc13)C(=O)N(OS(=O)(=O)c1ccccc1)C2=O,-8.23% (inactive)
5,O=C(Nc1ccc(C(=O)O)c(O)c1)c1ccccc1,-1.25% (inactive)
6,O=[N+]([O-])c1cc(Cl)cc(/C=N/NC(=S)Nc2cc(S(=O)(=O)N3CCOCC3)ccc2Cl)c1O,52.5% (active)
7,Cc1nn(-c2cc(Cl)ccc2N)c(=O)c2ccccc12,0.14% (inactive)
8,CCOc1ccccc1NC(=S)N1CCN(c2cccc(C)c2C)CC1,4.81% (inactive)
9,CCc1cc(CNC(=O)CC2C(=O)NCCN2Cc2ccccc2C(F)(F)F)on1 (stereo not given),17.3% (inactive)
10,CCNc1nc(N)nc(-c2cc(Cl)ccc2OC)n1,-1.8% (inactive)
11,Cc1noc(C)c1-c1nc(CSc2ccc(Cl)cc2)no1,7.94% (inactive)
12,N/C(=N\OC(=O)CCc1ccccc1)c1ccc(Cl)cc1,64.4% (active)
13,O=C(COC(=O)c1cccc(Br)c1)Nc1cccc2c1C(=O)c1ccccc1C2=O,-1.24% (inactive)
14,CCOc1ccc(N2CC(C(=O)NCCN3C(=O)S/C(=C\c4cccnc4)C3=O)CC2=O)cc1 (stereo not given),-2.41% (inactive)
15,Cc1cc(NC(=O)CSc2nc3c(cc2C#N)CCCCC3)no1,2.25% (inactive)
16,CCOc1cc(NC(=S)NCCCOC)c(OCC)cc1NC(=O)c1ccco1,9.31% (inactive)
17,CC(OC(=O)c1ccccc1NCCO)C(=O)Nc1ccnn1C(C)C (stereo not given),1.18% (inactive)
18,Cc1ccc(C(=O)N/N=C\c2cc(Br)c(Br)o2)cn1,46% (active)
19,CN(C(=O)COC(=O)c1nc(Cl)ccc1Cl)C1CCS(=O)(=O)C1 (stereo not given),-0.55% (inactive)
20,CCN(CC)C(=O)CC(c1ccc2c(c1)OCO2)c1c(OC)cc(OC)c2c(-c3ccccc3)cc(=O)oc12 (stereo not given),2.43% (inactive)
21,O=C(COC(=O)c1ncc(Cl)c(Cl)c1Cl)NNC(=O)c1ccccc1,5.89% (inactive)
22,COc1ccc(Nc2ccc([N+](=O)[O-])cn2)cn1,48.7% (active)
23,COc1ccc(NC(=O)C(=O)NCC(c2ccco2)N2CCc3ccccc3C2)cc1 (stereo not given),2.73% (inactive)
